Source: PubChem (National Center for Advancing Translational Sciences (NCATS))
This excerpt belongs to a sample that is enriched for hits.
Shiga toxin inh = blocks Shiga toxin action in Vero cells | Vero cells, Shiga toxin protein synthesis inhibition reporter | inhibition, % at 38.7 µM | hit rate 9.2% among 290,000 | AID 2315; in the data active = inhibition mostly above about 28%, no sharp cut-off; inactive = mostly below about 43%; note: 0% is about no effect
AmpC no deterg = blocks E. coli AmpC beta-lactamase in detergent-free assay; AmpC nitrocefin hydrolysis, absorbance 480 nm, 0.0001% Triton; Potency, µM (series often up to 57.1 µM), for the others: top-dose activity change, negative = inhibition, usual class: inhibitors; hit rate 0.52% among 330,000; AID 485341;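 note: potency is the fitted concentration of half-maximal effect; plate controls were no compound for no effect and no enzyme for full effect; nearly all actives have a fitted effect of over 20% in size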
Target sequence (P00811 whole entry, looked up): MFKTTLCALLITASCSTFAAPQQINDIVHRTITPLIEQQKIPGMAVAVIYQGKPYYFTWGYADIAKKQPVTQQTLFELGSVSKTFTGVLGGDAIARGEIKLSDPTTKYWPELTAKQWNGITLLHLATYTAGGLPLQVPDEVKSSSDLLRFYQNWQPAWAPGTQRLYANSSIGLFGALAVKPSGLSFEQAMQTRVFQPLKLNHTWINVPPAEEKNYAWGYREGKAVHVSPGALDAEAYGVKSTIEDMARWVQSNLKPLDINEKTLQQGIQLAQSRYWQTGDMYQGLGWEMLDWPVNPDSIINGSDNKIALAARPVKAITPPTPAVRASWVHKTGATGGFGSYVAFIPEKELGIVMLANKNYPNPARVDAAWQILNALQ
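AmpC (5.3 nM in the dispensed reagent) in 20 mM phosphate pH 7.0 with 0.01% (detergent screen) or 0.0001% Triton X-100 was preincubated with compounds for 15 min at room temperature. Nitrocefin was then added from an 800 uM solution, and hydrolysis was followed at 480 nm.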
CHX counter = counter-screen hit for Shiga toxin inhibitors, cycloheximide; hit rate 12% among 300,000; cell reporter, cycloheximide protein synthesis inhibition counterscreen; max response, %; in the data active = max response mostly above about 13%, no sharp cut-off; inactive = mostly below about 14%; note: read at 38.3 µM for the half of the compounds with a filed dose; 0% is about no effect
AmpC inh detg = blocks E. coli AmpC beta-lactamase in detergent assay; Potency, µM (titrated, usually from 114 µM), for inactives: at the top dose activity change, negative = inhibition, usual class: inhibitors; AID 485294; AmpC hydrolysis of nitrocefin, absorbance 480 nm, 0.01% Triton; hit rate 0.041% among 370,000; P00811;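 note: potency is the fitted concentration of half-maximal effect; 0% = no-compound wells and -100% = no-enzyme wells; nearly all actives have a fitted effect of over 25% in size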
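AmpC (5.3 nM in the dispensed reagent) in 20 mM phosphate pH 7.0 with 0.01% (detergent screen) or 0.0001% Triton X-100 was preincubated with compounds for 15 min at room temperature. Nitrocefin was then added from an 800 uM solution, and hydrolysis was followed at 480 nm.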
SARS PLP yeast = blocks SARS-CoV papain-like protease in a yeast assay | S. cerevisiae expressing SARS-CoV PLpro, growth rescue | Potency, µM (top dose mostly 32.9 µM), for the others: top-dose activity, positive = growth rescue, usual class: activators | hit rate 0.19% among 330,000; calls by dose curve; note: potency is the fitted concentration of half-maximal effect; 0% is about no effect; nearly all actives have a fitted effect of over 55% in size
AMA1-RON2 inh = AMA1-RON2 (P. falciparum) interaction inhibition; Potency, µM (series often up to 58.2 µM), inactives show top-dose activity change, negative = inhibition, usual class: inhibitors; AlphaScreen AMA1-biotinylated RON2 peptide binding; hit rate 0.2% among 360,000;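 note: potency is the fitted concentration of half-maximal effect; 0% = vehicle wells and -100% = peptide control; nearly all actives have a fitted effect of over 45% in size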
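AMA1 (3D7) with his tag at 25 nM final met compounds first, then biotinylated RON2 peptide at 25 nM; detection used donor plus acceptor beads, 10 µg/mL apiece, read by AlphaScreen after 30 min at room temperature.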
Starred values were filed as active, the others as inactive; u = inconclusive; x = no result shown; + = active, no number; ! = not confirmed by another sample. Unless noted, calls come from the whole dose curve; as a rule, active = well fitted curve in the direction sought with a large enough effect; inconclusive = small, poorly fitted or top-dose-only effect, or another doubt; inactive = no such curve, though single readings can be large; an effect the other way counts as inactive or inconclusive.

SMILES | Shiga toxin inh | AmpC no deterg | CHX counter | AmpC inh detg | SARS PLP yeast | AMA1-RON2 inh
O=S(=O)(NCCN1CCOCC1)c1ccc(Oc2ccccc2Cl)cc1 | -14 | 121% | -4 | 0% | 0% | -12%
COC(=O)C1C(=O)C2=C(CC1C)NC(C)=C(C(=O)OC1CCCCC1)C2c1ccc(N(C)C)cc1 (centres undefined) | 16 | 221% | 6 | -9% | -3% | u
Cc1ccc(C(=O)O/N=C(\N)c2ccccn2)c(Cl)c1 | x | -4% | -11 | -12% | -18% | 48%
CC1=NN(c2ccccc2)C(=O)/C1=C/N(C)C | 3 | -17% | -2 | -1% | -2% | 3%
CCc1cc2c(cc1-c1csc(C/C(N)=N/O)n1)C(C)(C)CCC2(C)C | x | x | x | x | x | 74%
CCn1c(-c2cc3ccccc3cc2O)n[nH]c1=S | 20 | u | -4 | -6% | 5% | 126%
CN1Cc2c(N3CCOCC3)nc3sc(C(=O)c4ccccc4)c(N)c3c2CC1(C)C | 71 | 159% | -2 | 5% | 0% | -13%
CC(=O)N(/N=C/c1cccc(C)c1)c1nc(-c2ccc(Br)cc2)cs1 | 12 | 8% | -3 | u | -3% | -2%
Cc1cccc(C)c1OCc1cc(C(=O)N2CC3C[C@@H]4CC2C[C@H](C3)C4)no1 | 96* | -4% | 65* | -1% | -2% | 1%
CCOc1ccc2nc(NC(=O)C3CCCN(S(=O)(=O)c4c(C)noc4C)C3)sc2c1 (centres undefined) | 28* | 18% | 25* | -4% | -2% | 2%
Cc1nc(SCC(=O)Nc2ccc3c(c2)OCO3)c(C#N)c2c1CCCC2 | 49 | -20% | -1 | -5% | 4% | -3%
CCCCN(C)CCNC(=O)c1cc2cc3ccc(OC)cc3nc2o1 | -4 | 6% | -3 | -8% | 1% | -1%
Cc1[nH]c2ccccc2c1/C=N/NC(=O)Nc1ccccc1 | + | -14% | 28* | 1% | 3% | -1%
CC(C)n1c(N2CCN(C(=O)Nc3ccc(Cl)cc3)CC2)nc2ccccc21 | 34* | -32% | -1 | 6% | -3% | -18%
C/C(=N/NC(=O)CCc1ccccc1)c1ccc2c(c1)OCO2 | -2 | -14% | 9 | -4% | 0% | -1%
COC(=O)c1ccc(COC(=O)c2cccn2C)o1 | 140* | -4% | 24* | u | -3% | -24%
CCN(CC(=O)Nc1sc2c(c1C#N)CCCC2)CC(=O)NC1CCS(=O)(=O)C1 (centres undefined) | 20 | 104% | -3 | 1% | 1% | 15%
COc1ccc(/C=C/C(=O)NC2CC3CCC2C3)cc1 (centres undefined) | x | -18% | 27* | u | 1% | 2%
CCOc1ccc(C(=O)NCC(c2ccco2)S(=O)(=O)c2cccs2)cc1 (centres undefined) | x | x | x | 1% | x | x
CCCCCCc1ccc(-c2ncc(N)cn2)cc1 | 122* | 36% | 60* | 6% | -22% | -5%
Cc1ccsc1C(=O)Nc1ccc(OCc2ccccc2)cc1 | 68* | -19% | 18* | u | -4% | -3%
CCCCC(NC(C)=O)c1nc2ccccc2[nH]1 (centres undefined) | 9 | 40µM* | 1 | 8% | -6% | -2%
O=C(NCc1ccccc1)c1ccc([N+](=O)[O-])cc1 | x | x | x | x | x | 0%
CN(Cc1ccccc1)C(=O)c1cc2cc(F)ccc2[nH]1 | 75* | -29% | 65* | 7% | -1% | 3%
CCOc1ccc(C(=O)COC(C)=O)cc1 | -12 | -8% | 12 | -4% | -15% | -2%
SMILES | Shiga toxin inh | AmpC no deterg | CHX counter | AmpC inh detg | SARS PLP yeast | AMA1-RON2 inh
O=C(COC(=O)C12CC3CC(CC(C3)C1)C2)Nc1ccccc1F | 13 | -3% | 19* | -5% | -33% | 9%
CCOc1ccc(NC(=O)CN(c2ccc(OC)cc2)S(C)(=O)=O)cc1 | 121* | 1% | 98* | 2% | 10% | 8%
O=[N+]([O-])c1ccc(NCc2ccc(Cl)cc2)nc1 | 63* | -39% | 39* | 1% | -2% | -5%
O=C(CCn1c(=O)oc2ccccc21)N1CCCCCC1 | -17 | -7% | 9 | -3% | 4% | 3%
COCCn1c(C)cc(C(=O)COC(=O)c2cncc(Br)c2)c1C | 54* | -3% | 36* | 2% | -22% | u
COc1ccc(CCNC(=O)c2coc(=O)c(Br)c2)cc1 | 71* | -22% | 26* | -7% | 1% | 10%
COc1cc(/C=N/Nc2ccc(Cl)c(C(=O)O)c2)ccc1OC(=O)c1ccccc1F | 70* | -28% | 29* | -9% | 1% | -8%
CCOC(=O)N1CCN(C(=O)c2ccc3nc(N4CCC(C)CC4)sc3c2)CC1 | 42* | 119% | 24* | -6% | 4% | -4%
C/C(=N/Oc1nc(C)cc(C)n1)c1ccc(Br)cc1 | 39 | 21% | 11 | 2% | 4% | -7%
CCN(CC)c1ccc(/C=C/C(=O)c2ccc(Br)cc2)cc1 | -3 | -15% | 14* | -13% | -18% | 168%
Cc1ccc(Nc2nc(CSc3nnnn3C)cs2)cc1 | 42* | -23% | 39* | -11% | 21% | 12%
Cc1cccc(C)c1NC(=O)CN(C)C(C)C(=O)Nc1ccccc1-c1ccccc1 (centres undefined) | -19 | 142% | -2 | 4% | -3% | 47%
Cc1cccc(N2CCc3c2nc2ccccc2c3N)c1 | 27*! | -3% | 17*! | -8% | 2% | -9%
CC(C)(C)C(=O)NC(=S)Nc1ccc(F)cc1 | 87* | -10% | 31* | 11% | u | 9%
N/C(=N\OC(=O)c1ccc(F)cc1)c1cccc([N+](=O)[O-])c1 | 57* | -12% | 31* | u | -7% | -2%
O=C(NCCCNCCCNC(=O)c1ccccn1)c1ccccn1 | 27 | -17% | -3 | u | 6% | 141%
COC(=O)c1c(NC(=O)C(C)Oc2ccc(Cl)cc2Cl)sc2c1CCCC2 (centres undefined) | x | x | x | -6% | x | x
Clc1cnc(N/N=C/c2ccncc2)c(Cl)c1 | 49* | -1% | 16* | -3% | 0% | -2%
COC(=O)c1ccc(NC(=O)c2cc(S(=O)(=O)N3CCc4ccccc43)cn2C)cc1 | x | x | x | 25% | x | x
Cc1cc(C)c2c(=O)n(CC(=O)NCCCN3CCOCC3)sc2n1 | -5 | 14µM* | 5 | 45µM* | -25% | 18%
CNC(=O)CSCCn1c(SCC(=O)NC)nc2ccccc2c1=O | -13 | -2% | -4 | -16% | 30% | 7%
O=C(/C=C/c1cccs1)Nc1ccc(N2CCOCC2)c(S(=O)(=O)Nc2ccccc2Cl)c1 | 61* | u | 21* | -11% | 11% | 7%
O=C(Nc1nc2ccccc2[nH]1)c1ccc(Cl)c([N+](=O)[O-])c1 | 116* | -21% | 37* | -7% | 0% | 65%
